Source: paper PMC7862700, “An all-to-all approach to the identification of sequence-specific readers for epigenetic DNA modifications on cytosine”

Tests used:
Assay in all cases: DAPPL (digital affinity profiling via proximity ligation, sequencing); 10 mM Tris-HCl pH 7.5, 50 mM NaCl, 1 mM DTT, 4% glycerol, room temperature, 30 min; GST-TFs on glutathione beads, 16-mer random dsDNA library, 0.1% formaldehyde crosslink after washing; high values mean tight binding
FEV = target: T1, FEV (Homo sapiens, UniProt Q99581 1-238); settings: protein: recombinant; tags: N-terminal GST; dsDNA, one strand shown
T1 sequence: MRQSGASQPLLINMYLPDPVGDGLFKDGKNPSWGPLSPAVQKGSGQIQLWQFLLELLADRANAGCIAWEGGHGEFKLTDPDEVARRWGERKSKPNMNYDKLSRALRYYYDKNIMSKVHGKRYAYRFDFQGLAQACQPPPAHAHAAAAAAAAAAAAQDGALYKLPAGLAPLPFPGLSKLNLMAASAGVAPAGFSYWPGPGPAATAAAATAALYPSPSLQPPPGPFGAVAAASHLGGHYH
In short: (§1)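 Binding signal is each hexamer's read frequency for a factor divided by its frequency in the tag-only sample. The factors were GST-fused human transcription factors from yeast, captured on glutathione beads, DNA-barcoded and pooled with that sample. Pools were incubated with 200 nmole of a random double-stranded 16-mer DNA library in Tris/NaCl/DTT/glycerol buffer at room temperature for 30 min, then washed, crosslinked with 0.1% formaldehyde, proximity-ligated with BsaI/T4 ligase (1 h, 37 °C), PCR-amplified and sequenced on an Illumina NextSeq500.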

ETV5 = ETV5 (Homo sapiens, UniProt P41161 1-510); settings: protein: recombinant; tags: N-terminal GST; dsDNA, one strand shown
Chain of ETV5 (P41161 whole entry): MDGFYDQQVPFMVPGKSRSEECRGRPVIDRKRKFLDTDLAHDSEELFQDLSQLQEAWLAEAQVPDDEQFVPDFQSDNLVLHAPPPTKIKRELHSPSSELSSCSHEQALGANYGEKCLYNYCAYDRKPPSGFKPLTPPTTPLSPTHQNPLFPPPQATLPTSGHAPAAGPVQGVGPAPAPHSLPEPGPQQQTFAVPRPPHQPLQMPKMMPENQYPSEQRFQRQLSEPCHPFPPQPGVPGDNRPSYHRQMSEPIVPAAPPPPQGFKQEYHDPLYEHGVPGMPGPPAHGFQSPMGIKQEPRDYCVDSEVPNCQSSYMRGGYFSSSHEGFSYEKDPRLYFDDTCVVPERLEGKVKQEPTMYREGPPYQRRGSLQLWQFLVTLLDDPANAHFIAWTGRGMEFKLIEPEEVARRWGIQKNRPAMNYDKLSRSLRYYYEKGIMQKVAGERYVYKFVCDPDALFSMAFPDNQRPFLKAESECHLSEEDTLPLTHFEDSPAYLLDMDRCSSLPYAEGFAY
In short: as §1

HSF1 = HSF1 (Homo sapiens, UniProt Q00613 1-529); settings: protein: recombinant; tags: N-terminal GST; chain copies: 3; dsDNA, one strand shown
Chain of HSF1 (Q00613 whole entry): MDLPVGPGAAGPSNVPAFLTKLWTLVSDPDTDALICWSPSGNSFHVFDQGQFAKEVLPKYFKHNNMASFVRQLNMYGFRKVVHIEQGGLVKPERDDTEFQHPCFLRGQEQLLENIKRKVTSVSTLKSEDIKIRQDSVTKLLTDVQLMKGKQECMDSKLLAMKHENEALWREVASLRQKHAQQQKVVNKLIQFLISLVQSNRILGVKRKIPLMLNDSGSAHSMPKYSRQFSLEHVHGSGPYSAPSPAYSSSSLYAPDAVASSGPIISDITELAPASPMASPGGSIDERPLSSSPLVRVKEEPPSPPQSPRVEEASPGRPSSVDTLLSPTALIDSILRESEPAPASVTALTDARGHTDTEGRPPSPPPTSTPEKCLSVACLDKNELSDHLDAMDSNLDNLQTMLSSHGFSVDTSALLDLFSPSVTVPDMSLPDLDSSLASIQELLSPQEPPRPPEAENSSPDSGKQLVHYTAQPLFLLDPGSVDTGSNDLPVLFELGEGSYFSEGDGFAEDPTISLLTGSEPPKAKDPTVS
In short: as §1

SPIC = target: T2, SPIC (Homo sapiens, UniProt Q8N5J4 1-248); settings: protein: recombinant; tags: N-terminal GST; dsDNA, one strand shown
T2 sequence: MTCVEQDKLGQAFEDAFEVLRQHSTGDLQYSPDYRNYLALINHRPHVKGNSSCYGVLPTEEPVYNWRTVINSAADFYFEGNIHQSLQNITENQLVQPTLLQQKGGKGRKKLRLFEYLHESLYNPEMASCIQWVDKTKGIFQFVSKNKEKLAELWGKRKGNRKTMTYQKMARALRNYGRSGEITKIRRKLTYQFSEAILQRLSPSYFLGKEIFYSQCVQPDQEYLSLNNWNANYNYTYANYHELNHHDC
In short: as §1

ELF4 = ELF4 (Homo sapiens, UniProt Q99607 1-663); settings: protein: recombinant; tags: N-terminal GST; dsDNA, one strand shown
Chain of ELF4 (Q99607 whole entry): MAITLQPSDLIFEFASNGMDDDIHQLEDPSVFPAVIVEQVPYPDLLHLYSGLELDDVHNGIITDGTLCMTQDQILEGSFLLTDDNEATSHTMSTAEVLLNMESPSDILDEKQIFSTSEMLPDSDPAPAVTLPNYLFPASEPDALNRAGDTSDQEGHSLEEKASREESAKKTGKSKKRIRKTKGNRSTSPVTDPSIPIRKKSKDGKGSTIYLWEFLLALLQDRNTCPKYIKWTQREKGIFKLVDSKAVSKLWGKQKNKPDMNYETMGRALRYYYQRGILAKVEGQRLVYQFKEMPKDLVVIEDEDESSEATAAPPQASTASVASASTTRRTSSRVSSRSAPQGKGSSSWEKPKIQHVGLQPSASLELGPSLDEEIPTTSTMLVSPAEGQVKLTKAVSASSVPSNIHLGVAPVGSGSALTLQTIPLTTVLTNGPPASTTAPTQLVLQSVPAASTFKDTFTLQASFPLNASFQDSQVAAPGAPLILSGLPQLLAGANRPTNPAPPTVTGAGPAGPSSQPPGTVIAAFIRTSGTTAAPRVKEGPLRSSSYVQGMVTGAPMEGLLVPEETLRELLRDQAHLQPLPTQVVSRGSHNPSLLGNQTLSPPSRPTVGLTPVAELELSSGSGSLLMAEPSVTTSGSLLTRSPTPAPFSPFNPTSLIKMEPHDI
In short: as §1

ELK4 = target: T3, ELK4 (Homo sapiens, UniProt P28324-2 1-405); settings: protein: recombinant; tags: N-terminal GST; dsDNA, one strand shown
T3 sequence: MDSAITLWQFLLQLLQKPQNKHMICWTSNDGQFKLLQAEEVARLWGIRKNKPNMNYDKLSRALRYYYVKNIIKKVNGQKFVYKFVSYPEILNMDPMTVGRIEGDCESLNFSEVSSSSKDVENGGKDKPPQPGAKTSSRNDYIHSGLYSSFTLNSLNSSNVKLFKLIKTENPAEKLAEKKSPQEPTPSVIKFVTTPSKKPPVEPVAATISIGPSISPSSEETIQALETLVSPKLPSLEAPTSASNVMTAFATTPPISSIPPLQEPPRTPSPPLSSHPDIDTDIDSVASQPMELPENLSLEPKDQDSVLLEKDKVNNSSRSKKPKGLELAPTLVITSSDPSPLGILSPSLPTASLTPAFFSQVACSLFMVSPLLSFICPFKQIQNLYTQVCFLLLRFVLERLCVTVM
In short: as §1

ETV2 = target: T4, ETV2 (Homo sapiens, UniProt O00321 1-342); settings: protein: recombinant; tags: N-terminal GST; dsDNA, one strand shown
T4 sequence: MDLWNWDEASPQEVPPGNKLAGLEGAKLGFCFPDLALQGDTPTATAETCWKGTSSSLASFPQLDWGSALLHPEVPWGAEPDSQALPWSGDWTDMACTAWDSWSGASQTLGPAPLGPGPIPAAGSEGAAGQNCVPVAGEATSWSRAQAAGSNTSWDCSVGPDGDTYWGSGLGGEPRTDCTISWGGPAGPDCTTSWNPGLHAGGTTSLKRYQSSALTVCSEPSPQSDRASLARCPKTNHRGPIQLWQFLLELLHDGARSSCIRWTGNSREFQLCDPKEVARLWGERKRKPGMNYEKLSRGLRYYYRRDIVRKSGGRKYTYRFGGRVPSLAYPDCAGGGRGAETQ
In short: as §1

ELF3 = target: T5, ELF3 (Homo sapiens, UniProt P78545 1-371); settings: protein: recombinant; tags: N-terminal GST; dsDNA, one strand shown
T5 sequence: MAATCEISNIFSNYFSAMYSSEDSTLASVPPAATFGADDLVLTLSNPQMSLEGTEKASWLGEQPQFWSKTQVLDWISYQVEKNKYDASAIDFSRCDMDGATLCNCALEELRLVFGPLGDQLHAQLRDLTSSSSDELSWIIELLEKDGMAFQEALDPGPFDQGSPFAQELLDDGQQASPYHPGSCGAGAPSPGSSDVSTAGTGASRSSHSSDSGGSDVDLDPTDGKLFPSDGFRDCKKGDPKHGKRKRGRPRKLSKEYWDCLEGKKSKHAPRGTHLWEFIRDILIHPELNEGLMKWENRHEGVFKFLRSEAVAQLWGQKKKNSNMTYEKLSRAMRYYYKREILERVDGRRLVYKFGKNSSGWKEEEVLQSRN
In short: as §1

CRX = CRX (Homo sapiens, UniProt O43186 1-299); settings: protein: recombinant; tags: N-terminal GST; dsDNA, one strand shown
Chain of CRX (O43186 whole entry): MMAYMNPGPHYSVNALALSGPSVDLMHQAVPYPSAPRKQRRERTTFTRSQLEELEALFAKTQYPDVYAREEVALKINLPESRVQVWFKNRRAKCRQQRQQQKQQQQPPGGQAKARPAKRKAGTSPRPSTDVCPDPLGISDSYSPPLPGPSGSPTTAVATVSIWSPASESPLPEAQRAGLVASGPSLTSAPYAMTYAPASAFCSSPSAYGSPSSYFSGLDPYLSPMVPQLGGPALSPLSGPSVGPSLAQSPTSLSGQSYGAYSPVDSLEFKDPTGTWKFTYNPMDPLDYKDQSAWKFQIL
In short: as §1

With TTCCGG as the sequence, how does the binding signal (FEV) read?
Its binding signal is 8.68 fold enrichment (6-mer frequency, TF over GST control).

What about the binding signal (ETV5) of the same sequence?
Its binding signal is 6.4 fold enrichment (6-mer frequency, TF over GST control).

And the binding signal (HSF1)?
The binding signal was 1.93 fold enrichment (6-mer frequency, TF over GST control).

What about the binding signal (SPIC) of the same sequence?
Its binding signal is 5.6 fold enrichment (6-mer frequency, TF over GST control).

And the binding signal (ELF4)?
Its binding signal is 5.4 fold enrichment (6-mer frequency, TF over GST control).

What about the binding signal (ELK4) of the same sequence?
The binding signal was 4.67 fold enrichment (6-mer frequency, TF over GST control).

And the binding signal (ETV2)?
Its binding signal is 5.78 fold enrichment (6-mer frequency, TF over GST control).

What about the binding signal (ELF3) of the same sequence?
The binding signal was 5.14 fold enrichment (6-mer frequency, TF over GST control).

What about the binding signal (CRX) of the same sequence?
The binding signal was 1.33 fold enrichment (6-mer frequency, TF over GST control).
